# In the library only some 2.3% were active in any assay of this set; here they are far more common.
# Mcl1 Bid PPI: disrupts binding of human Mcl-1 to Bid peptide. 0.97% of 220,000 active. Q07820. AID 1021. TR-FRET Mcl-1/Bid-Dy647 peptide binding, 1536-well. inhibition, % at 21.7 µM;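 active = compounds that cut the binding signal by more than half at the single screening dose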;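 also: His-tagged Mcl-1 with europium anti-His antibody binding Bid BH3 peptide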
# Target sequence (Q07820 whole entry, looked up): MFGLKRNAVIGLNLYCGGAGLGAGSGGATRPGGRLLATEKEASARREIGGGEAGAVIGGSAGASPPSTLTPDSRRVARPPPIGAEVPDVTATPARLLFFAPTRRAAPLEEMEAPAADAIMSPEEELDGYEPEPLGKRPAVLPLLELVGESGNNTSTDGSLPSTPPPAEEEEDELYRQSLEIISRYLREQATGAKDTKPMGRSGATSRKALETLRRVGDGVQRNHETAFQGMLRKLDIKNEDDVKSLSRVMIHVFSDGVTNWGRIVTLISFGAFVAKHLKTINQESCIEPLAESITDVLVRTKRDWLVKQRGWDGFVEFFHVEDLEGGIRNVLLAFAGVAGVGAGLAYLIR
# Bcl-xL primary: blocks human Bcl-xL binding to Bim BH3 peptide. Q07817. GST-Bcl-xL / FITC-Bim BH3 peptide fluorescence polarization. inhibition, % at 10.9 µM. 0.7% of 320,000 active. AID 2129;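 active = inhibition above the mean of all tested compounds plus 3 SD, cutoff set per campaign, cut at about 30% in these data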;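 also: inhibitors lower millipolarization by displacing the labeled peptide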
# Target sequence (Q07817 whole entry, looked up): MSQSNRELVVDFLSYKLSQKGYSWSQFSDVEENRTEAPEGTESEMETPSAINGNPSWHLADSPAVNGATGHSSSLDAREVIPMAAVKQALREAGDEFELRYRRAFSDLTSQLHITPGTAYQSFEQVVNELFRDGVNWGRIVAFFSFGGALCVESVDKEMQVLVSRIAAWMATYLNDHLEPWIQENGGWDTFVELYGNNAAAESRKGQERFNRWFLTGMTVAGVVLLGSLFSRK
# MCL1 BIM primary: inhibitors of human MCL1 binding to BIM-BH3 peptide; Q07820; GST-MCL1 / FITC-Bim-BH3 fluorescence polarization; inhibition, % at 10.9 µM; 0.68% of 320,000 active; AID 2057;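 active = inhibition above the mean inhibition of all tested compounds plus 3 SD, set per campaign, cut at about 40% in these data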;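 also: higher means more loss of mP so more displacement of Bim peptide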
# Mcl-1 Bim block: inhibitors of Bim-Mcl-1 interaction, human; Q07820; Bead-based flow cytometry, Bim peptide-Mcl-1 binding; inhibition, % at 10 µM; 0.1% of 190,000 active; AID 1009; in the data active = inhibition above about 40%
# Mcl1-Noxa inh: disrupts binding of human Mcl-1 to Noxa peptide | Q07820 | TR-FRET Mcl-1/Noxa peptide binding, 2 h | inhibition, % at 21.7 µM | 1.5% of 220,000 active | AID 1022;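 active = compounds that cut the protein-peptide binding signal by more than 50% relative to plate controls in a single-dose test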;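 also: His-tagged Mcl-1 with rhodamine Noxa BH3 peptide and terbium anti-His antibody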
# GLD-1 RNA inh: GLD-1-TGE RNA interaction inhibition (C. elegans); Q17339; purified GLD-1 + fluorescein TGE RNA, fluorescence polarization; inhibition, % at 5.96 µM; 0.44% of 320,000 active; AID 2280;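 active = percent inhibition above a per-plate cutoff, the plate mean of test compounds plus 3 SD, cut at about 30% in these data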
# Numbers stand for hits; – = inactive; · = not tested or not shown.
SMILES,Mcl1 Bid PPI,Bcl-xL primary,MCL1 BIM primary,Mcl-1 Bim block,Mcl1-Noxa inh,GLD-1 RNA inh
CC1=C[C@H]2OC(=O)[C@@H](C)[C@H]2C[C@@H]2[C@H]1C[C@@H](O)[C@@]2(C)O,–,–,–,·,–,114
O=C(CSc1nc2ccccc2c(=O)n1-c1ccccc1)N/N=C/C=C/c1ccccc1[N+](=O)[O-],–,–,–,–,–,–
Cc1ccc(S(=O)(=O)NCCNc2ccc(Br)c(C)c2)cc1,·,·,·,·,·,–
CCOC(=O)c1ccc(NC(=O)CN2C(=O)CN(C(C)=O)C2=S)cc1,·,–,–,·,·,–
CN(C)c1ccc(NC(=O)C(=O)C2C(=O)Nc3ccccc32)cc1 (stereo unspecified),–,–,–,·,–,–
CC1(C)OC(C)(C)/C(=C/Nc2ccc(O)cc2)C1=O,–,–,–,–,57,–
CCOc1ccc(OCC)c(NC(=O)CN2CCN(c3cc(C)ccc3C)CC2)c1,51,–,–,–,–,–
Cc1cc(C)c(NC(=S)N2CCN(c3ccc([N+](=O)[O-])cn3)CC2)cc1C,·,–,–,·,·,–
CCCn1c(CN2CCN(C(=O)OCC)CC2)nc2cc(NC(C)=O)ccc21,·,–,–,·,·,–
CCOc1ccc(/C=N/n2cc(-c3ccccc3)[nH]c2=S)cc1,–,–,–,–,53,–
CCOC(=O)C1=C(CSc2nc3c(cc2C#N)CN(C)CC3)OC(N)=C(C#N)C1c1ccc(F)cc1 (stereo unspecified),–,39.3,42.9,–,–,–
Cc1cccc(OCCCC(=O)Nc2ccc(Br)cc2)c1,–,–,–,–,–,–
CCN(CC)c1ccc(NC(=O)COc2ccc(N(C)S(=O)(=O)c3cccs3)cc2)cc1,–,–,–,–,65,–
N#CC1(NC(=O)COC(=O)c2cc(O)c3ccccc3c2O)CCCCC1,·,31,40,·,·,–
O=C1/C(=C\c2ccc(O)c(O)c2)C(c2ccccc2)=NN1c1ccccc1,–,·,·,–,71,·
Oc1ccc(NC(=S)N=Nc2c(O)[nH]c3ccc(Br)cc23)cc1,–,·,·,–,57,·
Cc1ccc(S(=O)(=O)NC2=C(N3CCN(c4ccccc4F)CC3)C(=O)c3ccccc3C2=O)cc1,–,–,–,–,·,–
Cc1n[nH]c(C)c1S(=O)(=O)N1CCN(c2ccccn2)CC1,70,–,–,–,–,–
Cc1cc(C)c(-n2c(SCC(=O)N3CCOCC3)n[nH]c2=O)c(C)c1,·,–,–,·,·,–
COc1ccc(CCNC(=O)c2ccc(CS(=O)Cc3ccc(Cl)cc3)o2)cc1OC (stereo unspecified),·,–,–,·,·,–
CN1CCN(Cc2oc(CO)cc(=O)c2O)CC1,–,–,–,–,–,–
O=C(Nc1ccccc1)N1CCN(Cc2ccc3c(c2)OCO3)CC1,58,–,–,–,–,–
Cn1cc(/C=C(\C#N)C(=O)Nc2cccc([N+](=O)[O-])c2)c2ccccc21,52,–,–,–,–,–
O=C1NC(=S)S/C1=C\c1ccc(SCc2ccccc2)o1,–,–,–,–,81,–
COc1cc(/C=N/N(C)c2ccccc2)cc(Cl)c1O,–,–,–,–,67.1,–
SMILES,Mcl1 Bid PPI,Bcl-xL primary,MCL1 BIM primary,Mcl-1 Bim block,Mcl1-Noxa inh,GLD-1 RNA inh
Cc1c(C(=O)OCCOC(C)C)[nH]c2c1C(=O)CC(c1ccco1)C2 (stereo unspecified),–,–,–,–,–,–
CN(C)c1ncnc2c1NC1=C(S2)C(=NCCCC(=O)O)CC(C)(C)C1,–,32,–,–,–,–
Cc1noc(C)c1COc1ccc(C(=O)Nc2cccnc2)cc1,–,·,·,–,53,·
Cc1cccc(NC(=O)CN(C)S(=O)(=O)c2cccc3nsnc23)c1C,–,–,–,–,–,–
Cc1cc(NC(=O)C2CC(=O)N(c3ccccc3Cl)C2)no1 (stereo unspecified),·,–,–,·,·,–
Cc1cc(NC(=O)/C=C/c2ccccc2Cl)no1,–,–,–,–,–,–
Cc1ccccc1/C=C/c1cc[n+](C)cc1,–,–,–,–,–,–
CCOC(=O)c1ccc(-c2nnc(-c3ccc(Cl)cc3Cl)o2)cc1,–,–,–,–,–,–
CCOc1ccc(NC(=O)Cc2ccc(S(=O)(=O)N3CCOCC3)s2)cc1OCC,·,–,–,·,·,–
CCN(c1ccc(NC(=O)COC(=O)/C=C/c2cccs2)cc1)C(C)C,–,–,–,–,84,–
CCCCOc1ccc(C(=O)NCCC(=O)NCCCC(=O)OCC)cc1,94,–,–,·,–,–
COc1ccc(C(=O)O)cc1S(=O)(=O)Nc1cc(Cl)ccc1N1CCOCC1,·,–,–,·,·,–
COC(=O)c1cccc(NC(=O)COC(=O)CSc2nc(C)cc(C)n2)c1,–,135,–,–,–,–
CCCSC1=N/C(=C\C=C\c2ccco2)C(=O)S1,–,–,–,–,76,–
COc1ccc2[nH]c(=O)cc(C(=O)O)c2c1,–,–,–,–,–,–
COC(=O)c1cc(N=Nc2sc(N)nc2C)cc(C(=O)OC)c1,–,–,–,·,53,–
Cc1cc(C)cc(NC(=O)N2CCN(Cc3ccc4c(c3)OCO4)CC2)c1,–,–,–,·,–,–
O=C(c1ccc(Br)cc1)N1CCN(Cc2ccccc2)CC1,·,–,–,·,·,–
O=C(COc1cccc2cccnc12)N/N=C/c1ccccc1O,–,–,–,·,–,–
Cc1ccc(C)c(C(=O)CCC(=O)NNC(=O)c2cccs2)c1,·,·,·,·,·,–
Cc1cccc(C)c1NC(=O)CN1C(=O)CCSc2ccc(S(=O)(=O)N3CCCC3)cc21,·,–,–,·,·,–
COCCOC(=O)c1[nH]c2c(c1C)C(=O)CC(c1ccc(F)cc1)C2 (stereo unspecified),–,–,–,–,–,–
CCOc1ccccc1NC(=S)NC(=O)C1CCCCC1,·,–,–,·,·,–
Cc1ccc(CSc2nnc(SCC(=O)N/N=C/C=C/c3ccco3)s2)cc1,–,–,–,–,–,–
O=C(NCCN1CCN(C(=O)Nc2ccccc2)CC1)Nc1ccccc1,–,112,–,–,–,–
SMILES,Mcl1 Bid PPI,Bcl-xL primary,MCL1 BIM primary,Mcl-1 Bim block,Mcl1-Noxa inh,GLD-1 RNA inh
Cc1ccc(OCC(=O)NCCCNC(=O)c2ccncc2)cc1,·,–,–,·,·,–
Cc1cc(C(=O)COC(=O)c2ccc3c(c2)OCO3)c(C)n1CC1CCCO1 (stereo unspecified),–,–,–,–,–,–
O=C(CSc1ncnc2scc(-c3ccccc3)c12)N1CCN(Cc2ccc3c(c2)OCO3)CC1,–,–,–,–,61,–
Cc1cccc(Nc2nc(-c3ccc(O)cc3O)cs2)n1,·,–,–,·,·,–
COc1cc(CCCN2CCNC[C@@H]2Cc2ccc(O)cc2)cc(OC)c1OC,·,–,–,·,·,–
O=C(CN1CCOCC1)Nc1ccc(OC(F)(F)F)cc1,·,–,–,·,·,–
